Assay results published in ChEMBL document CHEMBL4513216, “Probing the Open Global Health Chemical Diversity Library for Multistage-Active Starting Points for Next-Generation Antimalarials” (ACS Infect Dis, 2020).
Hit rate of the full screen: of about 68,000 compounds, about 2,700 (4%) showed an effect of 50% or more. The full list was thinned out, with strong results kept by preference.

Tested on: Plasmodium berghei
Experiment: Screen against P. berghei liver stage (PbLuc), transformed with Luciferase, at 2uM
Type: functional, HepG2
Conditions: tested at 2 uM

SMILES	INHIBITION [%]
Cc1nnc(SC2CCN(c3sccc3C#N)C2=O)s1 (stereo unspecified)	57.91
CC(=O)N1CCCCCC1C1CCN(Cc2nnc(C(C)(C)C)o2)CC1 (stereo unspecified)	30.82
c1ccc2oc(CN3CCCC3c3noc(C4CC4)n3)nc2c1 (stereo unspecified)	63.68
Cc1ccsc1CN1CCn2c(COc3cccnc3)cnc2C1C (stereo unspecified)	3.63
Cc1ccc(C(C)NCc2c(C(C)C)nn(C)c2N2CCOCC2)o1 (stereo unspecified)	-41.76
O=C(c1ccc(S(=O)(=O)NCC(F)F)cc1)N1CC[C@H]2CNC[C@H]21	26.74
Cc1cccc(C)c1OC1CN(C(=O)C2CCN(C(=O)N(C)C)CC2)C1	24.23
c1cnc(N2C[C@H]3CCN(CC4CC4)C[C@H]3C2)cn1	11.56
CC(NCC1CCN(CCO)CC1)c1ccc(Cl)cc1 (stereo unspecified)	56.49
Cc1cccc(N2CCN(CCC(=O)NCc3cnc(C)cn3)CC2)c1	-39.01
CN1C(=O)Cc2cc(-c3csc(CCN4CCOC4=O)n3)ccc21	-35.62
C[C@@H]1CN(C(=O)CCc2cnn(C)c2)C[C@@]1(O)C1CCC1	11.33
CCOC(=O)NC(CNC(=O)c1ncccn1)CC(C)C (stereo unspecified)	2.41
Cn1ccnc1CN1CCC2(CC1)CN(c1cncnc1)C(=O)CO2	7.71
CCC(CC)NC(=O)c1ccc2nnc(C3CCN(C(C)=O)C3)n2c1 (stereo unspecified)	30.75
CCC(=O)Nc1cc(Cl)ccc1C(=O)N(C)Cc1noc(CC)n1	1.1
CC(C1CC1)N(C)C(=O)c1ccc(-n2ncc(C#N)c2N)cc1 (stereo unspecified)	26.2
CC1CCN(CCCNC(=O)NC(C)c2nncn2C)CC1 (stereo unspecified)	6.3
O=C1CC(c2ccccc2)C2(CCN(C(=O)c3cnccn3)CC2)N1 (stereo unspecified)	20.87
CNC(=O)CN1CCCC12CCN(C(=O)c1ccoc1)CC2	23.09
CC(C)Cc1cc(NC(=O)c2ccccn2)n(C)n1	7.13
c1ccc2oc(N3CCC(c4nncn4C4CC4)CC3)nc2c1	15.02
Cc1ccc(CN2CCCC3(CCN(Cc4ccoc4)CC3)C2)cc1	78.88
Cc1nc(O)cc([C@@H]2CN(C(=O)C3CC3)C[C@H]2c2ccccc2F)n1	-7.22
COc1ccc2c(c1)CCCN(C(C)C(=O)NC(C)C)C2 (stereo unspecified)	47.68
COc1ccc(OCc2cc(C(=O)N3CCC(O)CC3)n[nH]2)c(Cl)c1	8.57

SMILES	INHIBITION [%]
CSCCC(NC(N)=O)C(=O)Nc1ccc(-n2cccn2)nc1 (stereo unspecified)	-0.41
Cc1noc(C)c1CNc1cccc(C(=O)N2CCCC(O)C2)c1 (stereo unspecified)	-82.3
Cn1nnc2c1CCN(CC1CC1)C2COCC1CC1 (stereo unspecified)	-10.89
COCCN1CCC(CNC(=O)C2(c3cccc(Cl)c3)CC2)C1 (stereo unspecified)	56.02
Cc1occc1C(=O)N1CCC2(CCCN(c3ncc(F)cn3)C2)C1 (stereo unspecified)	-13.37
O=C(CCCc1ccccn1)NCC(O)c1c(F)cccc1F (stereo unspecified)	17.98
O=C(NCCNc1ncccn1)NCc1cccc(OC(F)F)c1	-35.22
CN(C)c1nccc(N(C)C2CCCCC2)n1	38.67
COc1cc(C)c(C(C)NC(=O)Nc2nnc(C)s2)cc1OC (stereo unspecified)	39.48
O[C@@H]1CCN(CC2CC2)[C@H]1Cc1ccccc1	-17.26
CNc1cc(C2CCCN(C(=O)c3ccc(=O)[nH]n3)C2)ccn1 (stereo unspecified)	27.54
COCC1CC2(CCN(Cc3nccn3C)CC2)CN1c1ncccn1 (stereo unspecified)	12.88
CN1CCN(c2ccccc2CNC(=O)CSC(F)(F)F)CC1	-14.36
FC(F)(F)c1ccnc(N2CCC(c3nccn3CC3CC3)CC2)n1	-0.62
CCCOC1CCCN(C(=O)c2cnc(-c3csc(C)n3)nc2O)C1 (stereo unspecified)	-20.84
Cc1ccncc1NC(=O)C1CSc2ncc(C)c(=O)n2C1 (stereo unspecified)	13.95
Nc1nnc(SCC(=O)c2cc3c(cc2Cl)NC(=O)C3)s1	9.42
Cc1cnc(N2CCC3(CCN(CC4CC4)C3=O)CC2)nc1	51.19
CCc1n[nH]c(C2CN(C(=O)c3cnc(C)nc3CC)CCO2)n1 (stereo unspecified)	39.07
CC(C)C(=O)N1CCC(CNc2nc(C(C)C)nc3c2cnn3C)CC1	19.12
c1cnc(NCCCOC2CCOCC2)nc1	74.34
Nc1nc(O)cc(N2CCC(c3cc(Cc4ccccc4)n[nH]3)CC2)n1	5.41
COc1ccc(CNCc2cn(C)nc2C)cc1	51.32
COC[C@@]12CCO[C@@H]1CCN(C(=O)Cc1ccccc1C)C2	54.56
CCc1ccc(C(=O)N2C[C@@H]3COC[C@@H](C(=O)NC)[C@@H]3C2)cc1	-10.98
CC(=O)N1CCN(C(=O)CCc2cc(Br)cs2)CC1	26.74

SMILES	INHIBITION [%]
CC(C)NC(=O)N1CCC2(CC1)[C@@H]1CN(C(=O)N(C)C)C[C@@H]1C(=O)N2C	24.36
CN(Cc1ccccn1)C(=O)C(c1ccccc1)N1CCSCC1 (stereo unspecified)	19.48
CN(C)CC(=O)N1CCC2(CC1)CN(c1ncccn1)CCO2	25.4
CC(C)NC(=O)N1CCC2(CC1)C(=O)NCCN2Cc1ccccc1	5.69
Cc1nn(C)c(C)c1CN(C)C(C(=O)O)c1ccc(F)cc1F (stereo unspecified)	13.99
CC(=O)Nn1ccc2c(nnc3c(-c4ccc(F)cc4)cnn32)c1=O	-27.89
Cc1ccccc1[C@@H]1CN(C(=O)c2ccc3[nH]nnc3c2)C[C@H]1C(=O)O	-45.64
O=C(c1cccc(CNS(=O)(=O)c2ccc(F)cc2)c1)N1CCCC1	51.94
CCS(=O)(=O)N1CCC2(CC1)CC(COC)N(c1ncccn1)C2 (stereo unspecified)	28.45
Cc1nnc(SCCCNc2cc(C3CC3)ncn2)s1	60.35
Cc1nc(CNC(C)c2cccc(N3CCCC3=O)c2)cs1 (stereo unspecified)	65.57
Cc1cccc(COC[C@H]2CC[C@H]3[C@H](CCN3C(=O)CC3CC3)O2)n1	9.79
c1cnn(C2CN(Cc3nc(-c4ccsc4)no3)C2)c1	-5.2
CCc1nc(C2CCCN2C(=O)CCCn2cncn2)no1 (stereo unspecified)	37.31
COc1ccc(-c2ccc(C(=O)NCCCC(N)=O)c(F)c2)c(F)c1	53.81
CC(C)(C)Nc1nc(-c2cccnc2)c(-c2ccnc(NCCO)n2)s1	-31.71
CC(C)CNC(=O)CN1CCCC(c2ccc(C(=O)O)cc2)C1 (stereo unspecified)	50.67
COc1cccc(CN2CCc3nc4ccsc4c(=O)n3CC2)c1	34.9
CCc1c(C)nc2cc(-c3nccn3C)nn2c1N1CCCC(CO)C1 (stereo unspecified)	-40.66
CC(C)NC(=O)C1CCc2nnc(CNC(=O)c3cccnc3)n21 (stereo unspecified)	37.62
Cc1nc(NC(=O)c2ccc(-n3ncc(C#N)c3N)cc2)sc1C	78.98
CS(=O)(=O)Cc1ccc(Cl)cc1NCc1ccccc1F	0.13
O=C(NC1CCCC1)c1ccc(C2CCCNC2)nc1 (stereo unspecified)	12
OCC1(O)CCN(Cc2noc(-c3ccccc3)n2)CC1	26.3
COC(=O)c1ccc(S(=O)(=O)N2CCCn3ncnc32)s1	59.68
Cc1nn(C)c(C)c1C1COCCN1C(=O)c1cc(F)ccc1F (stereo unspecified)	21.52

SMILES	INHIBITION [%]
CC(=O)N1CCc2[nH]cnc2C12CCN(C(=O)Cc1cccs1)CC2	63.14
CCc1noc(CN(CC)C(=O)CC2C(=O)NCCN2CC=C(C)C)n1 (stereo unspecified)	3.66
O=C(c1cnc(C2CC2)s1)N1CCCCC1Cn1cccn1 (stereo unspecified)	21.31
c1ccc(N2CCCC3(COCCN(c4nccs4)C3)C2)nc1 (stereo unspecified)	-29.98
O=C(NCc1ccccn1)[C@@H]1CC[C@@H]2[C@@H](CCN2c2ncc(F)cn2)O1	21.77
Cc1nc(C)c(CNC(=O)N2CCc3ccccc3C2CO)s1 (stereo unspecified)	5.98
CC(=O)NC1CCCN(Cc2ccc(OCc3ccccn3)cc2)C1 (stereo unspecified)	57.92
CC(C)NC(=O)[C@@H]1C[C@@H](N)CN1C(=O)c1cc2c([nH]c1=O)CCCC2	31.65
O=C(C1CCCN(C2CCOCC2)C1)N1Cc2ccccc2C1 (stereo unspecified)	-45.79
CCNc1ncc(C(=O)NCCc2csc(CSC)n2)cn1	-45.11
Cc1nccn1C1CCCN(C(=O)c2ccc3c(c2)CCC3)C1 (stereo unspecified)	-33.61
O=C(N[C@]12CC1CN(C(=O)c1ccco1)C2)c1ccco1 (stereo partly specified)	-50.87
Cc1oncc1C(=O)N1CCc2ncnc(-c3cnn(C)c3)c2CC1	33.74
Cn1ccnc1CNCCNc1ncc(Cl)cc1Cl	57.43
CN(CC(=O)N1CCOC(CCc2ccccc2)C1)Cc1ccccn1 (stereo unspecified)	3.94
c1ccc(Cc2cccc(C3CCCN3C3CCOCC3)n2)cc1 (stereo unspecified)	44.16
O=C(CN1CCCCC1)Nc1cc(C(F)(F)F)ccc1-n1cccc1	18.54
Cc1csc(C2CCCN(C(=O)c3c[nH]c(C)n3)C2)n1 (stereo unspecified)	-92.68
CNC(=O)C(C)NC(=O)c1cc(COc2ccc(OC)cc2Cl)[nH]n1 (stereo unspecified)	55.36
Cc1noc([C@H]2CC[C@@H]3[C@@H](CCN3S(=O)(=O)C3CC3)O2)n1	1.83
Clc1ccc(-c2ccc(C3CNCCO3)nc2)cc1 (stereo unspecified)	39.65
CC(C)(C)c1n[nH]c(C2CN(C(=O)CCc3ccco3)CCO2)n1 (stereo unspecified)	0.74
CCC(CCN)n1ccc(C(F)(F)F)n1 (stereo unspecified)	-31.71
